According to PubChem BioAssay:
Values without a mark were called inactive.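 The calls were made as follows: active = at least 20% inhibition of 6-phosphogluconate dehydrogenase activity; inactive = the rest.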 Where a SMILES comes first, the peptide text is derived from it. Bridges are numbered along the chain shown (N, C = ends). [ ]: non-standard residue; d: D form. The star is where a group is joined. ξ: configuration not given here. ξDab(CH2SO3H) = NC(CCNCS(=O)(=O)O)C(=O)O; Octanoyl(6-Me) = CCC(C)CCCCC(=O)*; Dab = NCC[CH](N)C(=O)O

target: 6-phosphogluconate dehydrogenase, decarboxylating (Homo sapiens) (UniProt P52209); test: 6PGD enzyme inhibitors, primary screen, biochemical, human, recombinant enzyme, NADPH absorbance (AID 1159550); details: recombinant 6PGD, NADPH absorbance 341 nm; at 10 µM; stronger effect = higher value
Sequence (P52209 whole entry, looked up): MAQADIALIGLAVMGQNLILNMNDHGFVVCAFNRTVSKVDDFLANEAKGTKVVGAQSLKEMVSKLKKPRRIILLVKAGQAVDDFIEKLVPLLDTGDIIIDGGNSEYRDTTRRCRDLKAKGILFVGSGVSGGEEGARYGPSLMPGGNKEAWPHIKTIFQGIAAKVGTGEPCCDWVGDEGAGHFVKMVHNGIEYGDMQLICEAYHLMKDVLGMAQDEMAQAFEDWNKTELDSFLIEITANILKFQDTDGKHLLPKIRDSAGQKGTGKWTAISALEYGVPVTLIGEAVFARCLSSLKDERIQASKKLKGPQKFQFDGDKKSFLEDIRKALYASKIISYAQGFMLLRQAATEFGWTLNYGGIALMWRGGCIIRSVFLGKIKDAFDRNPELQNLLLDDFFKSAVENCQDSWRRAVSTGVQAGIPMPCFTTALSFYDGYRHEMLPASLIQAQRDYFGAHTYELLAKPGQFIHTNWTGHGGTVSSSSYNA

| Structure (SMILES) | inhibition |
| --- | --- |
| CC(=O)OC1CCC2(C)C(CCC3C2CC(=O)C2(C)C3CC3OC4(CCC(C)CO4)C(C)C32)C1 (stereo not given) | 5.72% |
| COc1c(C(C)C)oc2cc3oc(=O)ccc3cc12 | 2.98% |
| CC[C@H](C(=O)[C@@H](C)[C@@H](O)[C@H](C)[C@@H]1O[C@@H]([C@@H](CC)C(=O)O)CC[C@@H]1C)[C@H]1O[C@]2(C=C[C@@H](O)[C@]3(CC[C@@](C)([C@H]4CC[C@](O)(CC)[C@H](C)O4)O3)O2)[C@H](C)C[C@@H]1C | 2.61% |
| COc1cc(O)c2c(=O)cc(-c3ccc(O)cc3)oc2c1 | 6.18% |
| C=C1C(C)(C)[C@@]2(Cl)C(Cl)[C@]1(Cl)C(Cl)(Cl)C2(Cl)Cl (stereo not given in full) | 6.23% |
| O=C(O)C(O)C(O)C(=O)O (stereo not given) | 6.59% |
| C=C(C)/C=C1/C=CC(=O)C(C)=C1 | -4.6% |
| COc1cc2c(cc1O)[C@@H](Cc1ccc(O)cc1)[N+](C)(C)CC2 | 16.9% |
| CC(=O)OC1CC[C@@]2(C)C(CC[C@]3(C)C2CCC2C4CC(C)(C)CCC4(C(=O)O)CC[C@]23C)C1(C)C (stereo not given in full) | 5.8% |
| CCOC(=O)C(=O)C1(C(=O)OCC)Oc2cc(OC)cc(OC)c2C(=O)C1c1ccccc1 (stereo not given) | 14.2% |
| COc1ccc2c(c1)[C@@]1(C)CCC(=O)C[C@@H]1CC2 | 3.57% |
| CC(=O)Oc1ccc(/C=C2\N=C(c3ccccc3)OC2=O)cc1 | 0.187% |
| CCC(C)CCCCC(=O)NC(CCNCS(=O)(=O)O)C(=O)NC(C(=O)NC(CCNCS(=O)(=O)O)C(=O)NC1CCNC(=O)C(C(C)O)NC(=O)C(CCNCS(=O)(=O)O)NC(=O)C(CCNCS(=O)(=O)O)NC(=O)C(CC(C)C)NC(=O)C(CC(C)C)NC(=O)C(CCNCS(=O)(=O)O)NC1=O)C(C)O (stereo not given) ({Octanoyl(6-Me)}-[ξDab(CH2SO3H)]T[ξDab(CH2SO3H)][Dab][ξDab(CH2SO3H)]LL[ξDab(CH2SO3H)][ξDab(CH2SO3H)]T; lactam 4-C; configuration not given here) | 17.5% |
| CN1c2ccccc2C(=O)N2CCc3c([nH]c4ccc(O)cc34)[C@H]21 | 3.55% |
| CC(C)CCC[C@@H](C)[C@H]1CC[C@H]2[C@@H]3CC[C@@H]4C[C@H](O)CC[C@]4(C)[C@H]3CC[C@]12C | -3.72% |
| CC(=O)OC1CCC2(C)C(CCC3C2CCC2(C)C3CC3OC4(CCC(C)CO4)C(C)C32)C1 (stereo not given) | 4.61% |
| CC(=O)[C@H]1CC[C@H]2[C@@H]3CC(=O)C4=CC(=O)CC[C@]4(C)[C@H]3CC[C@]12C | -2.73% |
| C[C@H]1O[C@H]1P(=O)(O)O | 6.14% |
| C[C@@H]1[C@H]2[C@H](O[C@@H]3O[C@H](CO)[C@@H](O)[C@H](O)[C@H]3O)OC=C(C(=O)O)[C@H]2C[C@@H]1O | 16.7% |
| CC(C)=CCC[C@@H](C)[C@H]1CC[C@@]2(C)C3=C(CC[C@]12C)[C@@]1(C)CC[C@H](O)C(C)(C)[C@@H]1CC3 | 14.5% |

| Structure (SMILES) | inhibition |
| --- | --- |
| COc1ccc2c(=O)cc(-c3ccccc3OC)oc2c1 | 3.35% |
| N[C@@H](Cc1ccccc1)C(=O)N[C@@H](Cc1ccc(O)cc1)C(=O)O (H-Phe-Tyr-OH) | -6.19% |
| CC(=O)O[C@H]1CC[C@]2(C)[C@H]3CC=C4[C@@H]5CC(C)(C)CC[C@]5(C(=O)O)CC[C@@]4(C)[C@]3(C)CC[C@H]2C1(C)C | -0.817% |
| CC1(C)C(=O)C=C[C@]2(C)C3CC[C@@]4(C)[C@H](c5ccoc5)OC(=O)[C@H]5O[C@]54[C@]3(C)C(=O)C[C@@H]12 (stereo not given in full) | 1.03% |
| Nc1nc2c(ncn2[C@H]2C[C@H](O)[C@@H](CO)O2)c(=O)[nH]1 | -9.26% |
| COc1ccc(-c2cc(=O)c3ccc(OC)cc3o2)cc1 | -4.22% |
| CC(=O)OC1CCC2(C)C(CC(OC(C)=O)C3(C)C2CCC2(C)C(c4ccoc4)OC(=O)C4OC423)C1(C)C (stereo not given) | -7.87% |
| O=C(O)Cc1cc(I)c(Oc2cc(I)c(O)c(I)c2)c(I)c1 | -3.72% |
| C=C[C@@H](C1=CC(=O)C(OC)=CC1=O)c1ccccc1 | -0.743% |
| Oc1ccc2c(c1)OC[C@H]1c3cc4c(cc3O[C@@H]21)OCO4 | -3% |
| Oc1ccc2c(c1)OC[C@]1(O)Cc3cc(O)c(O)cc3C21 (stereo not given in full) | 9.03% |
| O=C(Oc1cc(OC(=O)c2ccccc2)c2c(c1)O[C@H](c1ccc(OC(=O)c3ccccc3)c(OC(=O)c3ccccc3)c1)[C@@H](OC(=O)c1ccccc1)C2)c1ccccc1 | -9.47% |
| COc1ccccc1/C=C/C(=O)O | 11.5% |
| CC(C)C[C@H](NC(=O)[C@H](C)N)C(=O)O (H-Ala-Leu-OH) | -6.83% |
| CC1CCC(C(C)C)C(O)C1 (stereo not given) | -10.6% |
| C[C@]12CC[C@@H]3c4ccc(OC(=O)CCC(=O)O)cc4CC[C@H]3[C@@H]1CCC2=O | 5.64% |
| COc1cc2c(cc1OC)[C@@H]1C(=O)c3c(O)cc4c(c3O[C@@H]1CO2)C=CC(C)(C)O4 | 12.7% |
| CC1(C)C=Cc2c(cc3occ(-c4ccc5c(c4)OCO5)c(=O)c3c2O)O1 | -4.68% |
| COc1ccc(C2COc3cc(O)ccc3C2)c(OC)c1O (stereo not given) | 1.81% |
| COc1cc(OC)c2oc(-c3ccc(OC)c(OC)c3)c(O)c(=O)c2c1 | -1.17% |
